The source made the active and inactive calls. How the source made its calls: active means hit-call score of the fitted dose curve at least 0.9, where 1 is the maximum; inactive means score below 0.9.

These results are taken from PubChem BioAssay AID2284168 (EPA ToxCast).

Chain of human Opioid Receptor delta (DOP) Agonism, OPRD1 (gene 4985) (P41143 whole entry, looked up): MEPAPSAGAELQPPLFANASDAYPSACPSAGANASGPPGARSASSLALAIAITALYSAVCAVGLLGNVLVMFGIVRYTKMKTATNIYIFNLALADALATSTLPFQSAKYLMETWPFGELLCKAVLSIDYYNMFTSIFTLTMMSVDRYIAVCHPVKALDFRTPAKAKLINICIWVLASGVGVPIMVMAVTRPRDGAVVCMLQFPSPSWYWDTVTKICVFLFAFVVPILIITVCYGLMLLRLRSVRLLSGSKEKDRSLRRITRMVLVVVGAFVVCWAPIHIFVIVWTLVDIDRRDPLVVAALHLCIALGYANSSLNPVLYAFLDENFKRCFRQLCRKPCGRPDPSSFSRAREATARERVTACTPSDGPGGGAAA

This experiment has as its target human Opioid Receptor delta (DOP) Agonism, OPRD1 (gene 4985) (UniProt P41143). Description: ERF_FR_GPCR_hOPRD1: Eurofins (ERF) G Protein-Coupled Receptor (GPCR) Radioligand Binding LeadHunter Assay for human Opioid Receptor delta (DOP) Agonism. As to the method: ERF_FR_GPCR_hOPRD1 is a biochemical, single-readout assay that uses extracted gene-proteins in a cell-free assay. Measurements were taken 1 hour after chemical dosing in a 96-well plate. See delta (DOP) Human Opioid GPCR Binding (Agonist Radioligand) Assay, Cerep.ERF_FR_GPCR_hOPRD1 is an assay component calculated from the ERF_FR_GPCR_hOPRD1 assay. It is designed to measure radioligand binding using a type of binding reporter as detected by scintillation counting with radiometry technology.Data from the assay component ERF_FR_GPCR_hOPRD1 was analyzed at the assay endpoint, ERF_FR_GPCR_hOPRD1, in the positive analysis fitting direction relative to DMSO as the negative control and baseline of activity. Using a type of binding reporter, gain-of-signal activity can be used to understand changes in binding as they relate to gene OPRD1. To generalize the intended target to other relatable targets, this assay endpoint is annotated to the gpcr intended target family, where the subfamily is opioid.
Human cells are incubated for 60 minutes at room temprature with [3H]DADLE ligand (0.5 nM) and DPDPE as control inhibitor. Test Sample Requirements: Minimum for 1) Screen: 60 ul of 10 mM stock -OR- 1 mg (pre-weighed) for 10 uM final testing. 2) Dose Response: 90 ul of 10 mM stock -OR- 1 mg (pre-weighed) for a top concentration at 10 uM.
By AC50 is commonly meant the concentration at which the activity in the assay is half-maximal. Take `O=C(/C=C/c1ccc(O)cc1)CC(=O)/C=C/c1ccc(O)cc1`: the AC50 was 1.5 µM (active).
